Screening data from PubChem BioAssay.
PD-1 reversal: activators reversing PD-1 mediated T-cell inhibition; primary human CD4 T cells, PD-L1 beads, CellTiter-Glo 96 h; activation, % (concentration not given with the values); 29,000 tested, under 10 active; call rule not given here
NOMO-1 viab: STK33 inhibitor candidate reducing NOMO-1 cell viability | 37,000 compounds, 7.5% hits | NOMO-1 AML viability, CellTiter-Glo luminescence, 72 h | inhibition, % (test concentration not listed); in the data active = inhibition above about 80%; inconclusive = no clear call, values can overlap the other calls
STK33 kin inh: human STK33 kinase inhibition; Q9BYT3; ADP-Glo luminescence, MBP substrate; inhibition, % at 12.5 µM; 27,000 compounds, 0.44% hits; AID 2322; in the data active = inhibition above about 20%; inconclusive = no clear call, values can overlap the other calls
Target sequence (Q9BYT3 whole entry, looked up): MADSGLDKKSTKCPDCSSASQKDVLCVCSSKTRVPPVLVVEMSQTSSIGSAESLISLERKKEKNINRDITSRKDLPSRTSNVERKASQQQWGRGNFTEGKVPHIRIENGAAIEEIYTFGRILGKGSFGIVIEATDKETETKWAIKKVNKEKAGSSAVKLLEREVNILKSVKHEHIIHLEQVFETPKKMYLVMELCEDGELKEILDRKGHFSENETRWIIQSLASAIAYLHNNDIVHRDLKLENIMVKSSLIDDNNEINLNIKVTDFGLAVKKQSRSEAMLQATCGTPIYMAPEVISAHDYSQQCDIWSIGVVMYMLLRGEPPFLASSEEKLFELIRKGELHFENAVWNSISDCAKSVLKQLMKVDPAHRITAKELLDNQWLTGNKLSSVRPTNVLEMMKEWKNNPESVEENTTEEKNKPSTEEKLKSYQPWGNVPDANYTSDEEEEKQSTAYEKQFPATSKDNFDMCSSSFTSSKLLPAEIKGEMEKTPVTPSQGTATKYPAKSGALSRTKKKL
A number is an active result; . = inactive; ? = inconclusive; / = no result given. The sample as a whole holds a higher share of hits than the screen did.

SMILES	PD-1 reversal	NOMO-1 viab	STK33 kin inh
CC1(C)CC(=O)C2=C(C1)NC(SCC(=O)Nc1ccccc1)=C(C#N)C2c1ccco1 (stereo not given)	.	.	.
CC[n+]1c(C)csc1Nc1ccc(N2CC(C)OC(C)C2)cc1 (stereo not given)	.	.	/
C[C@H](CO)N1C[C@H](C)[C@@H](CN(C)Cc2ccc(C(=O)Nc3ccccc3N)cc2)Oc2c(NC(=O)c3cnccn3)cccc2C1=O	.	118	/
C[C@@]12C[C@]3(O)O[C@H](O1)[C@]1(COC(=O)c4ccccc4)[C@H]3C[C@@]12O[C@@H]1O[C@H](CO)[C@@H](O)[C@H](O)[C@H]1O	.	.	.
CC(=O)Nc1nonc1-c1nc2ccccc2n1Cc1ccc(Cl)cc1Cl	.	?	.
C[C@H]1CN([C@@H](C)CO)C(=O)c2cccc(NC(=O)c3ccc(-c4nccs4)cc3)c2O[C@@H]1CN(C)Cc1ccc(C(=O)O)cc1	.	.	/
CC(=O)c1cccc(NC(=S)NCc2cccnc2)c1	/	.	.
CCc1cc2c(=O)n(-c3ccccc3)c(SCC(=O)Nc3ccc([N+](=O)[O-])cc3)nc2s1	/	.	.
COc1ccc(N(CC(=O)Nc2ccc(C)cc2C)S(C)(=O)=O)cc1	.	.	.
O=S(=O)(/C=C/c1ccccc1)Nc1ccccc1	.	.	.
C[C@H]1CN([C@@H](C)CO)C(=O)c2cc(NC(=O)Cc3cn(C)c4ccccc34)ccc2O[C@@H]1CN(C)Cc1ccncc1	/	96	/
C=C1C(=O)O[C@@H]2[C@H]3C(=C)[C@@H](O[C@@H]4O[C@H](CO)[C@@H](O)[C@H](O)[C@H]4O)C[C@H]3C(=C)C[C@@H](O)[C@@H]12	.	.	.
O=C(CC1(O)C(=O)N(CCOc2ccccc2)c2ccccc21)c1ccc2c(c1)CCCC2 (stereo not given)	.	.	.
CCN(CC)CCSc1nnc2c3ccccc3n(CC)c2n1	/	.	.
CC1(C)CC(=O)C=C(Sc2nc3ccccc3o2)C1	.	120	.
COC(=O)c1ccc(NC(=O)C(C)N(c2ccc(Cl)cc2)S(C)(=O)=O)cc1 (stereo not given)	.	.	.
CS(=O)(=O)c1sc(NC(=O)Nc2ccc(Cl)cc2)c2c1C=CCC2	.	122	/
COc1ccc(Br)cc1C(Nc1ccccn1)c1cc(Cl)c2cccnc2c1O (stereo not given)	/	114	.
C[C@H]1CN([C@@H](C)CO)C(=O)Cc2cc(NC(=O)Nc3ccc4c(c3)OCO4)ccc2O[C@H]1CN(C)Cc1ccc(-c2ccccc2)cc1	.	92	.
C[C@H]1CN([C@@H](C)CO)C(=O)Cc2cc(NC(=O)Nc3ccc(F)cc3)ccc2O[C@H]1CN(C)Cc1ccc(C(=O)Nc2ccccc2N)cc1	.	128	/
CCOc1ccccc1CNc1nc2nc3c(c(=O)n2[nH]1)CCC3	/	.	.
CC(C)(CSc1nnc(Nc2ccccc2)s1)NS(=O)(=O)c1ccc(Cl)cc1	.	.	.
CCOC(=O)C1=C(Nc2ccc(OC(C)=O)cc2)C(=O)N(C(C)(C)C)C1	.	.	/
C[C@H]1CN([C@@H](C)CO)C(=O)Cc2cc(NS(C)(=O)=O)ccc2O[C@@H]1CN(C)Cc1ccc(Oc2ccccc2)cc1	.	.	.
CC(C)(c1ccccc1)c1cc(CN2CCOCC2)c(O)c(CN2CCOCC2)c1	.	.	/
SMILES	PD-1 reversal	NOMO-1 viab	STK33 kin inh
O=C1Nc2ccc(Br)cc2/C1=C/c1cc2c([nH]1)CCCC2	.	.	72
CCCC12CCC(c3ccc(C#N)cc3)(CC1)CC2	.	.	/
COc1ccc2nc(Sc3c([N+](=O)[O-])nc(C)n3Cc3ccccc3)[nH]c2c1	.	102	.
Cc1cc(C(=O)Nc2cccc3c2O[C@@H](CN(C)Cc2ccc(C(=O)Nc4ccccc4N)cc2)[C@@H](C)CN([C@H](C)CO)C3=O)n(C)n1	.	?	/
CCNC(=O)c1c(NC(=O)COc2cccc3ccccc23)sc2c1CCCC2	/	.	.
C[C@@H]1CCCCO[C@H](CN(C)S(=O)(=O)c2cccs2)[C@@H](C)CN([C@H](C)CO)C(=O)c2cc(NC(=O)Nc3ccc(C(F)(F)F)cc3)ccc2O1	.	90.1	.
CC(=O)OCOC(=O)CN(CC(=O)OCOC(C)=O)c1ccccc1OCCOc1ccccc1N(CC(=O)OCOC(C)=O)CC(=O)OCOC(C)=O	/	112.7	.
C[C@@H]1CN([C@H](C)CO)C(=O)Cc2cc(NS(C)(=O)=O)ccc2O[C@@H]1CN(C)Cc1ccc(Cl)c(Cl)c1	.	.	.
Cn1c(SCC(=O)Nc2ccccc2C(F)(F)F)nnc1-c1ccco1	.	.	.
Cc1nnc(SCC(=O)Nc2cc(Cl)ccc2Cl)s1	.	.	.
Cc1ccc(S(=O)(=O)Nc2ccc3c(c2)CC(=O)N([C@H](C)CO)C[C@@H](C)[C@H](CN(C)Cc2ccc(C(=O)Nc4ccccc4N)cc2)O3)cc1	.	.	/
COc1ccc(NC(=O)Nc2ccc3c(c2)C(=O)N([C@H](C)CO)C[C@H](C)[C@H](CN(C)Cc2ccc(C(=O)Nc4ccccc4N)cc2)O3)cc1	.	.	/
O=C1C=C(NC2CCCC2)CC(c2ccccc2)C1 (stereo not given)	.	111	/
C[C@H](CO)N1C[C@H](C)[C@H](CN(C)Cc2ccc(C(=O)Nc3ccccc3N)cc2)Oc2ccc(NC(=O)Nc3ccc(C(F)(F)F)cc3)cc2C1=O	.	.	/
COc1ccc(S(=O)(=O)N(C)CC(=O)Nc2cc(Cl)c(Cl)cc2Cl)cc1Cl	.	.	.
C[C@H]1CN([C@@H](C)CO)C(=O)Cc2cc(NC(=O)Nc3ccc4c(c3)OCO4)ccc2O[C@@H]1CN(C)Cc1ccc(C(=O)Nc2ccccc2N)cc1	.	.	/
COc1ccc(CCNC(=S)n2cc(C)cn2)cc1OC	.	111	.
CC1(C)CC(=O)C2=C(C1)N(Cc1cccnc1)C(=O)C2(NC(=O)c1ccco1)C(F)(F)F (stereo not given)	.	.	.
O=S(=O)(Nc1cccnc1)c1cccc(S(=O)(=O)c2ccc(Cl)c(Cl)c2)c1	.	.	.
Cc1cc(-c2ccccc2)nc(SCC(=O)Nc2ccccc2C#N)n1	.	.	.
C[C@H](CO)N1C[C@H](C)[C@H](CN(C)Cc2ccc(C(=O)Nc3ccccc3N)cc2)Oc2ccc(NS(=O)(=O)c3ccc(Cl)cc3)cc2CC1=O	.	141.5	/
Cc1ccc(S(=O)(=O)Nc2cccc3c2O[C@H](CN(C)Cc2ccc(Cl)c(Cl)c2)[C@H](C)CN([C@@H](C)CO)C3=O)cc1	/	104	/
COc1cccc(S(=O)(=O)N2CCCC2C(=O)O)c1 (stereo not given)	.	.	.
C[C@H]1CN([C@@H](C)CO)C(=O)c2cccc(NC(=O)C3CCCCC3)c2O[C@@H]1CN(C)Cc1ccc(Cl)c(Cl)c1	.	91.1	/
CCCn1c(NCCCO)nc2ccccc21	.	.	.
SMILES	PD-1 reversal	NOMO-1 viab	STK33 kin inh
COc1ccc(C)cc1N(CC(=O)Nc1cccc(Cl)c1Cl)S(C)(=O)=O	.	.	.
COc1cccc2c1C(c1ccc3c(c1O)C(=O)CC(C)C3O)OC2=O (stereo not given)	.	.	.
CC12CC3(C)CC(C)(C1)CC(C(=O)O)(C2)C3	.	.	/
COc1ccc2nc(SCC(=O)Nc3cccc([N+](=O)[O-])c3)[nH]c2c1	.	.	?
C[C@H]1CN([C@@H](C)CO)C(=O)c2cccc(NC(=O)Nc3cccc4ccccc34)c2O[C@H]1CN(C)C(=O)Nc1ccc(F)cc1	.	87	/
CN(C)C(=O)COc1cc2oc(=O)c3c(c2cc1Cl)CCC3	.	.	/
